Measured values taken from PubChem BioAssay (EPA / NIEHS).
Results filed as inconclusive are left out. Active and inactive are the calls of the source. How the source made its calls, unless noted: active means hit-call score of the fitted dose curve at least 0.9, where 1 is the maximum; inactive means score below 0.9.

Columns and labels:
[1] = target: Myc proto-oncogene protein (Homo sapiens) (UniProt P01106); experiment: ATG_Myc_CIS: Attagene CIS-FACTORIAL HepG2 Assay for human Myelocytomatosis (Myc) Proto-Oncogene Transcription Factor (AID 2282990); conditions: HepG2, Attagene cis-reporter transcription factor activity; actives raise or lower the signal
In short: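 HepG2 cells transiently transfected with multiple cis-promoter-driven reporter transcription units, so endogenous TF activity is read. After 24 h compound exposure, reporter mRNA was quantified by RT-PCR, 6-FAM labelling, HpaI digestion and capillary electrophoresis; bidirectional fit versus DMSO.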

[2] = ATG_NF_kB_CIS: Attagene CIS-FACTORIAL HepG2 Assay for human Nuclear Factor Kappa B (NF-kB) (AID 2282991); conditions: HepG2 Attagene cis-factorial NF-kB reporter mRNA; actives raise or lower the signal
In short: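 HepG2 cells transiently transfected with multiplexed cis-element reporter units measuring endogenous transcription factor activity; reporter mRNA read 24 h after dosing by RT-PCR, fluorescent labelling, HpaI digestion and capillary electrophoresis. Bidirectional fit against DMSO baseline.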

[3] = ATG_NRF2_ARE_CIS: Attagene CIS-FACTORIAL HepG2 Assay for human Nuclear Factor Erythroid 2 Related Factor 2 (NFR2) response to Antioxidant Response Elements (ARE) (AID 2282992); conditions: HepG2 Attagene ARE/NRF2 reporter, transcription factor activity; actives raise or lower the signal;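 on AC50: reporter mRNA level measured by RT-PCR and capillary electrophoresis fluorescence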
In short: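 Transient MRTU transfection of HepG2; 24 h compound exposure; TriZol RNA, RT with oligo(dT), PCR, 6-FAM primer extension, HpaI cut, CE. Bidirectional fit vs DMSO.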

[4] = ATG_Oct_MLP_CIS: Attagene CIS-FACTORIAL HepG2 Assay for human Octamer-Binding Transcription Factor (Oct) (AID 2282993); conditions: HepG2 Attagene cis-factorial Oct reporter, mRNA; actives raise or lower the signal
In short: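 Readout is reporter transcript level from RT-PCR with fluorescent primer extension and capillary electrophoresis, fitted in both directions against DMSO. Transfected HepG2 reporter units report endogenous factor activity after 24 h dosing.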

[5] = target: Cellular tumor antigen p53 (Homo sapiens) (UniProt P04637); experiment: ATG_p53_CIS: Attagene CIS-FACTORIAL HepG2 Assay for human p53 Transcription Factor (AID 2282994); conditions: HepG2 p53 cis-element reporter, Attagene mRNA; actives raise or lower the signal
In short: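 HepG2, transient MRTU transfection (cis promoter elements, endogenous TFs); 24 h dosing; RNA isolation, RT-PCR, 6-FAM primer extension, HpaI digest, CE fluorescence; bidirectional fit vs DMSO.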

[6] = target: human Peroxisome Proliferator-activated Receptor alpha (PPARa), PPARA (gene 5465) (UniProt Q07869); experiment: ATG_PPARa_TRANS: Attagene TRANS-FACTORIAL HepG2 Assay for human Peroxisome Proliferator-activated Receptor alpha (PPARa) (AID 2283001; active means hit-call score of the fitted dose curve at least 0.9, where 1 is the maximum;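 on AC50: potency for gain of reporter signal over DMSO so agonist or activator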)
In short: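 HepG2 cells transiently transfected with multiplexed GAL4-UAS reporter units and chimeric NR-Gal4 constructs were dosed for 24 h. Reporter mRNA was measured by RT-PCR with fluorescent labelling and capillary electrophoresis; gain of signal fitted against DMSO.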

[7] = target: human Peroxisome Proliferator-activated Receptor delta (PPARd), PPARD (gene 5467) (UniProt Q03181); experiment: ATG_PPARd_TRANS: Attagene TRANS-FACTORIAL HepG2 Assay for human Peroxisome Proliferator-activated Receptor delta (PPARd) (AID 2283002; active means hit-call score of the fitted dose curve at least 0.9, where 1 is the maximum)
In short: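 HepG2 cells transiently transfected with multiplexed GAL4-UAS reporter units and exogenous chimeric NR-Gal4 proteins; 24 h compound exposure. Reporter mRNA measured by RT-PCR, 6-FAM labelling, HpaI digestion and capillary electrophoresis; gain of signal versus DMSO.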

[8] = target: Nuclear receptor subfamily 1 group I member 2 (Homo sapiens) (UniProt O75469); experiment: ATG_PXR_TRANS: Attagene TRANS-FACTORIAL HepG2 Assay for human Pregnane X Receptor (PXR) (AID 2283008; active means hit-call score of the fitted dose curve at least 0.9, where 1 is the maximum)
In short: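 Read-out is fluorescence of labelled reporter cDNA fragments separated by capillary electrophoresis after RT-PCR and HpaI digestion. Source: HepG2 cells carrying PXR-GAL4/UAS reporter constructs, treated 24 h; activity fitted upward relative to DMSO.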

[9] = target: Peroxisome proliferator-activated receptor gamma (Homo sapiens) (UniProt P37231); experiment: ATG_PPARg_TRANS: Attagene TRANS-FACTORIAL HepG2 Assay for human Peroxisome Proliferator-activated Receptor-gamma (PPARg) (AID 2283007; active means hit-call score of the fitted dose curve at least 0.9, where 1 is the maximum)
In short: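 HepG2 cells transiently transfected with multiplexed GAL4-UAS reporter units and exogenous chimeric NR-Gal4 proteins; reporter mRNA quantified after 24 h compound exposure by RT-PCR, fluorescent labelling, HpaI digestion and capillary electrophoresis; gain-of-signal fitted versus DMSO baseline.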

[10] = target: human Retinoic Acid Receptor beta (RARb), RARB (gene 5915) (UniProt P10826); experiment: ATG_RARb_TRANS: Attagene TRANS-FACTORIAL HepG2 Assay for human Retinoic Acid Receptor beta (AID 2283004; active means hit-call score of the fitted dose curve at least 0.9, where 1 is the maximum)
In short: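 Induction of reporter mRNA from a chimeric RARb-Gal4 construct was measured by RT-PCR, FAM labelling, HpaI digestion and capillary electrophoresis. Measurements followed 24 h compound treatment of transiently transfected human HepG2 liver cells, with DMSO as baseline.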

[11] = target: human Retinoic Acid Receptor gamma (RARg), RARG (gene 5916) (UniProt P13631); experiment: ATG_RARg_TRANS: Attagene TRANS-FACTORIAL HepG2 Assay for human Retinoic Acid Receptor gamma (RARg) (AID 2283009; active means hit-call score of the fitted dose curve at least 0.9, where 1 is the maximum)
In short: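 HepG2, RARg-GAL4 TRANS system, 24 h exposure; reporter mRNA by RT-PCR + CE fluorescence; increase over DMSO.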

[12] = BSK_3C_TissueFactor: BioMAP Diversity Plus: 3C Assay for Tissue Factor Biomarker Activity (AID 2282997); conditions: BioMAP 3C HUVEC, tissue factor biomarker readout; actives raise or lower the signal
In short: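 Dosing of human umbilical vein endothelial cells preceded a 24 h incubation. Tissue Factor was then read by ELISA, with increases and decreases both scored relative to DMSO controls.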

[13] = BSK_3C_uPAR: BioMAP Diversity Plus: 3C Assay for Urokinase-type plasminogen activator receptor (uPAR) Biomarker Activity (AID 2282998); conditions: BioMAP 3C HUVEC, uPAR biomarker ELISA; actives raise or lower the signal
In short: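 Cell-surface uPAR on HUVEC (3C system) read by ELISA at 24 h post-treatment, with DMSO as baseline and fitting in both directions. Parallel cultures stained with SRB to flag overt cytotoxicity.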

[14] = BSK_3C_VCAM1: BioMAP Diversity Plus: 3C Assay for Vascular cell adhesion molecule 1 (VCAM1) Biomarker Activity (AID 2282999); conditions: BioMAP 3C HUVEC, VCAM1 ELISA, cytokine-stimulated; actives raise or lower the signal
In short: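 Human umbilical vein endothelial cells were dosed with compound for 24 h, after which cell-surface VCAM-1 was quantified by ELISA. Bidirectional curve fitting used DMSO as negative control and activity baseline.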

[15] = BSK_4H_Eotaxin3: BioMAP Diversity Plus: 4H Assay for Eotaxin 3 Biomarker Activity (AID 2283000); conditions: primary human endothelial cells (HUVEC); actives raise or lower the signal;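 further: CCL26 protein level quantified by ELISA in parallel with SRB cytotoxicity check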
In short: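 Human umbilical vein endothelial cells (BSK_4H system) dosed with test chemical; Eotaxin-3 (CCL26) measured by ELISA 24 h after dosing. Bidirectional curve fitting relative to DMSO negative control as baseline.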

[16] = read-out: Intercellular Adhesion Molecule 1 (ICAM1), ICAM1 (gene 3383); experiment: BSK_3C_ICAM1: BioMAP Diversity Plus: 3C Assay for Intercellular Adhesion Molecule 1 (ICAM1) Biomarker Activity (AID 2283003); conditions: primary human endothelial cells (HUVEC); actives raise or lower the signal
In short: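 Human vascular endothelial primary cells, 3C conditions, 24 h treatment. ICAM-1 by ELISA.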

[17] = BSK_3C_Proliferation: Cell Proliferation Assessment in the BioMAP Diversity Plus: 3C Assay (AID 2283006); conditions: primary human endothelial cells (HUVEC)
In short: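 Proliferation of human vascular endothelial primary cells after 48 h dosing, quantified as SRB-stained protein at 560 nm relative to DMSO.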

[18] = target: human RAR-related Orphan Receptor beta (RORb), RORB (gene 6096) (UniProt Q92753); experiment: ATG_RORb_TRANS: Attagene TRANS-FACTORIAL HepG2 Assay for human RAR-related Orphan Receptor beta (RORb) (AID 2283010; active means hit-call score of the fitted dose curve at least 0.9, where 1 is the maximum)
In short: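 In this TRANS-format test, human HepG2 cells express chimeric NR-Gal4 fusion proteins driving GAL4-UAS reporters. After 24 h dosing, reporter transcripts are measured by fluorescent RT-PCR/capillary electrophoresis, with DMSO as negative control.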

[19] = target: Retinoic acid receptor alpha (Homo sapiens) (UniProt P10276); experiment: ATG_RARa_TRANS: Attagene TRANS-FACTORIAL HepG2 Assay for human Retinoic Acid Receptor alpha (RARa) (AID 2283005; active means hit-call score of the fitted dose curve at least 0.9, where 1 is the maximum)
In short: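 HepG2 cells transiently transfected with multiple reporter units expressing chimeric RARα-GAL4 fusion, with GAL4-UAS-driven reporters. After 24 h compound exposure, reporter mRNA induction quantified by RT-PCR and capillary electrophoresis with fluorescent labeling; gain-of-signal fitted relative to DMSO control.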

human Retinoic Acid Receptor beta (RARb), RARB (gene 5915), sequence (P10826 whole entry, looked up, the tested form may be a part): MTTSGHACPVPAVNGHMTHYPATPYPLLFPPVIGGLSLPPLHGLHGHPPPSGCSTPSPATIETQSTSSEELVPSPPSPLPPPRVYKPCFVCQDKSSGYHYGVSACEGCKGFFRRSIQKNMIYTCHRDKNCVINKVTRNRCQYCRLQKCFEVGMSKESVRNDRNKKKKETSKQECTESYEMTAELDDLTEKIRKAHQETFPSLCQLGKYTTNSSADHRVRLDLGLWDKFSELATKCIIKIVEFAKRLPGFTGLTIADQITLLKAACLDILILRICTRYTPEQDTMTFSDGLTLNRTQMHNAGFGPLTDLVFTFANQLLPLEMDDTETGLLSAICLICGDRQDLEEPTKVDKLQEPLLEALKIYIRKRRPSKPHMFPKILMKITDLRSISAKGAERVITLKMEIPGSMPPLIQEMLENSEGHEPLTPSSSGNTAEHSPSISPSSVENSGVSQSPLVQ
Myc proto-oncogene protein (Homo sapiens), sequence (P01106 whole entry, looked up): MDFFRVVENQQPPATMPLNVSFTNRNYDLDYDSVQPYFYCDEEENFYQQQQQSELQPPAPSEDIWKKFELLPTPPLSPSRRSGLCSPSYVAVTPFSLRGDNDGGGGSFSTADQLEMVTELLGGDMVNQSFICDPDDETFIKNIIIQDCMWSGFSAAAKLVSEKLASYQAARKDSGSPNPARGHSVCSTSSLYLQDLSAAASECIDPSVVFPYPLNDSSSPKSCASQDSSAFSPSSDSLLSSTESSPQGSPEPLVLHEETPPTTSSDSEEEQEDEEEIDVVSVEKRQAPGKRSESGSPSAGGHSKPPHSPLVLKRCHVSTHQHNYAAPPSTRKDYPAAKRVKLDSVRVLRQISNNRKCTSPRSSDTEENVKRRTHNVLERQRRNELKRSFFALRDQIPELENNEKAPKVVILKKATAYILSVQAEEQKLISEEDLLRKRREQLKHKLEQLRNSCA
Cellular tumor antigen p53 (Homo sapiens), sequence (P04637 whole entry, looked up): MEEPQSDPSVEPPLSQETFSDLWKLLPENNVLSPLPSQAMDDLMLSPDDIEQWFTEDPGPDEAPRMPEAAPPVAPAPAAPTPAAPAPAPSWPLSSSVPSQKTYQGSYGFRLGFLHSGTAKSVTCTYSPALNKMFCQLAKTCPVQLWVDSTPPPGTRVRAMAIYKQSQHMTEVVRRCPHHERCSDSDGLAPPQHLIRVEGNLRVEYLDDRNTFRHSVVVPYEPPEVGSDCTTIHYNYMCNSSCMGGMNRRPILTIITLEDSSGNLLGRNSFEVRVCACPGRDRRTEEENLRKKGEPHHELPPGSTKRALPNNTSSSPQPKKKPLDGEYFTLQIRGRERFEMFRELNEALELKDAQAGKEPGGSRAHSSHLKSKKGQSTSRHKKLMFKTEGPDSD
Nuclear receptor subfamily 1 group I member 2 (Homo sapiens), sequence (O75469 whole entry, looked up, the tested form may be a part): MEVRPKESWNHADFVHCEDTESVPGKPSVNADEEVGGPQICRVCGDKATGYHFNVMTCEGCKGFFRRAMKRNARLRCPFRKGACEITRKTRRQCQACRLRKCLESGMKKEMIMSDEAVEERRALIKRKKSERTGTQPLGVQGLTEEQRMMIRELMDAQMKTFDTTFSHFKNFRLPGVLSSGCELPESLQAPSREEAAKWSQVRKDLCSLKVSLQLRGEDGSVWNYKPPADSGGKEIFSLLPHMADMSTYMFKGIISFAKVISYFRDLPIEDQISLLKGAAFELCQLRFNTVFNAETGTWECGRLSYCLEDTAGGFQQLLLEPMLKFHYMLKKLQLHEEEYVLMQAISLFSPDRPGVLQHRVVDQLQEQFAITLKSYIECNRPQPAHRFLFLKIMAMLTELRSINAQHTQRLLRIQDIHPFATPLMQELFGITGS
Peroxisome proliferator-activated receptor gamma (Homo sapiens), sequence (P37231 whole entry, looked up, the tested form may be a part): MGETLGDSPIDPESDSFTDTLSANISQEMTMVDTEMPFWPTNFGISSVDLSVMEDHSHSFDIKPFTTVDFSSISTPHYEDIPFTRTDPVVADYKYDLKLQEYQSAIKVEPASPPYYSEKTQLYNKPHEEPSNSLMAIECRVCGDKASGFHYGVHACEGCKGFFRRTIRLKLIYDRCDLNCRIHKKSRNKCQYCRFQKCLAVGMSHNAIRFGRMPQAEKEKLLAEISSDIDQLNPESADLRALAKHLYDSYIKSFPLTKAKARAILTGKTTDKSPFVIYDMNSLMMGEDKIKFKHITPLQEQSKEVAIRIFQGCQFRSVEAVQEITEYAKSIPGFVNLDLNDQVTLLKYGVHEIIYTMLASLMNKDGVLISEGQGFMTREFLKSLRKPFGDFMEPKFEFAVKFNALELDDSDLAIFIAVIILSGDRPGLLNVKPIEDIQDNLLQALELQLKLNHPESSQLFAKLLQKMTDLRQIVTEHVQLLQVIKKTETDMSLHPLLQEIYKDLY
human RAR-related Orphan Receptor beta (RORb), RORB (gene 6096), sequence (Q92753 whole entry, looked up, the tested form may be a part): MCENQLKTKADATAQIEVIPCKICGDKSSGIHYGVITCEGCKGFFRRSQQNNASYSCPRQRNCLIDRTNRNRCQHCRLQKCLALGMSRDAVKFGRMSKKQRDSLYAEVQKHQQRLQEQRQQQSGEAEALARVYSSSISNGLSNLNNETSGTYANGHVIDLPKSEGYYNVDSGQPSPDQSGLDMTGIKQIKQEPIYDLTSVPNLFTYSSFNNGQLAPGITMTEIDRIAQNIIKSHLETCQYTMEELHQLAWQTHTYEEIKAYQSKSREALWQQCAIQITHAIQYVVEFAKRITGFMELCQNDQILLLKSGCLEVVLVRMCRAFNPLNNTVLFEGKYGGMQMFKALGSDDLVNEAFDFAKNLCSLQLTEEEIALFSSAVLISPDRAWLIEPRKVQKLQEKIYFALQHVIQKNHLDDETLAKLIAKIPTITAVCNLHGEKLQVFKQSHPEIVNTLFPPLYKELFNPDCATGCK
human Peroxisome Proliferator-activated Receptor alpha (PPARa), PPARA (gene 5465), sequence (Q07869 whole entry, looked up, the tested form may be a part): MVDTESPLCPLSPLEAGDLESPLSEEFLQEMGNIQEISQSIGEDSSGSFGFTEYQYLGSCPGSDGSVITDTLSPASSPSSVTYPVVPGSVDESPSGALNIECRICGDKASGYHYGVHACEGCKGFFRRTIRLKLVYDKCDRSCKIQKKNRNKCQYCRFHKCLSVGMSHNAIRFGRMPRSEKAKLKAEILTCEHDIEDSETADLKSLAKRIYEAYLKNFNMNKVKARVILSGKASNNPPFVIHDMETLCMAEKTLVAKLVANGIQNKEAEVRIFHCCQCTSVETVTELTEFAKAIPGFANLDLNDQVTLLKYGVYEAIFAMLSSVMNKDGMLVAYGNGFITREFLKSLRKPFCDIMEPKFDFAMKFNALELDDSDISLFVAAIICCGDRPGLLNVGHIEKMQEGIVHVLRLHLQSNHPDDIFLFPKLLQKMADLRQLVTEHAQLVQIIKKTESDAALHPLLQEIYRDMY
human Peroxisome Proliferator-activated Receptor delta (PPARd), PPARD (gene 5467), sequence (Q03181 whole entry, looked up, the tested form may be a part): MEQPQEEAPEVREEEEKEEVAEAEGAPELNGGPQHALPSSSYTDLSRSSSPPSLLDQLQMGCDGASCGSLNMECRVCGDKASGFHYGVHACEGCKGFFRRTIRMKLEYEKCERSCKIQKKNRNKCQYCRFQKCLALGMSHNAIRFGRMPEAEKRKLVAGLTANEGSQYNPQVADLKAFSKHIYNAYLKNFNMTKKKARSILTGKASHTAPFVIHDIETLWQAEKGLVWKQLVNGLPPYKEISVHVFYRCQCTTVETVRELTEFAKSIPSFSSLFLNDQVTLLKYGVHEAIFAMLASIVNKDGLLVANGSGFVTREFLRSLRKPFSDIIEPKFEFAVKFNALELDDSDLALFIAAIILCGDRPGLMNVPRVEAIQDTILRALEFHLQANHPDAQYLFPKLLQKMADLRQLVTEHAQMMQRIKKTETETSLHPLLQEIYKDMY
human Retinoic Acid Receptor gamma (RARg), RARG (gene 5916), sequence (P13631 whole entry, looked up, the tested form may be a part): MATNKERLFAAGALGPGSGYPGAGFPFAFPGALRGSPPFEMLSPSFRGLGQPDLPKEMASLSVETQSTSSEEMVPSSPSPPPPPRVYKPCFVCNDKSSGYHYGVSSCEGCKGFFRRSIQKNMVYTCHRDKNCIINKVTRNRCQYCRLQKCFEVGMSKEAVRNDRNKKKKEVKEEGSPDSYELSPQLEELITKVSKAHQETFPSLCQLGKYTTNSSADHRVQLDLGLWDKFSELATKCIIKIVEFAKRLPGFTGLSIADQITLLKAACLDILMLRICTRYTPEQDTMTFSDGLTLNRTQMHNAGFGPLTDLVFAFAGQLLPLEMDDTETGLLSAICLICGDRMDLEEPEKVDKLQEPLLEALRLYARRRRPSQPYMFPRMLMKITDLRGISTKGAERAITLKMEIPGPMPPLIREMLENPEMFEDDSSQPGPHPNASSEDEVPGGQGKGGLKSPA
Retinoic acid receptor alpha (Homo sapiens), sequence (P10276 whole entry, looked up, the tested form may be a part): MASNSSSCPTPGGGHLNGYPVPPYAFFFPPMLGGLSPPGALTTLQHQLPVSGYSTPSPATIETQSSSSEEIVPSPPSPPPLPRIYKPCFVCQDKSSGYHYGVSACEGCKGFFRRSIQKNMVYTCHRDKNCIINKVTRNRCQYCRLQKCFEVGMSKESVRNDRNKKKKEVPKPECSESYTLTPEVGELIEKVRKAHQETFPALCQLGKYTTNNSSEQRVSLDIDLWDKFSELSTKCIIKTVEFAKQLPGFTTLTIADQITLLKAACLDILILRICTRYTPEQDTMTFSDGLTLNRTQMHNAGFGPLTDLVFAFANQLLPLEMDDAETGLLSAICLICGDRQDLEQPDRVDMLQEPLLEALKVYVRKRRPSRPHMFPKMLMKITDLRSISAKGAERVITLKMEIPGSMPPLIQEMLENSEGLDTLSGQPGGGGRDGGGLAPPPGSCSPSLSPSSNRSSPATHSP

## CCC(=O)OCCC(C)CCC=C(C)C (configuration not stated)
[1]
  outcome: inactive
[2]
  outcome: inactive
[3]
  AC50: 63.9 µM (active)
[4]
  outcome: inactive
[5]
  outcome: inactive
[6]
  outcome: inactive
[7]
  outcome: inactive
[8]
  outcome: inactive

## C[C@H]1C[C@H]2[C@@H]3CCC4=CC(=O)C=C[C@]4(C)[C@@]3(F)[C@@H](O)C[C@]2(C)[C@@]1(O)C(=O)COP(=O)(O)O
[1]
  outcome: inactive
[2]
  outcome: inactive
[3]
  AC50: 15.6 µM (active)
[4]
  outcome: inactive
[5]
  outcome: inactive
[6]
  outcome: inactive
[7]
  outcome: inactive
[9]
  outcome: inactive
[8]
  outcome: inactive

## COc1ccc(O)cc1
[1]
  outcome: inactive
[2]
  outcome: inactive
[3]
  outcome: inactive
[4]
  outcome: inactive
[5]
  outcome: inactive
[6]
  outcome: inactive
[9]
  outcome: inactive

## NCCCCCCN
[1]
  outcome: inactive
[2]
  outcome: inactive
[3]
  outcome: inactive
[4]
  outcome: inactive
[5]
  outcome: inactive
[6]
  outcome: inactive
[10]
  outcome: inactive
[9]
  outcome: inactive
[8]
  outcome: inactive
[11]
  outcome: inactive

## O=C(O)c1cn(C2CC2)c2cc(N3CCNCC3)c(F)cc2c1=O
[1]
  outcome: inactive
[4]
  outcome: inactive
[5]
  outcome: inactive
[12]
  outcome: inactive
[13]
  outcome: inactive
[14]
  outcome: inactive
[15]
  outcome: inactive
[6]
  outcome: inactive
[16]
  outcome: inactive
[17]
  outcome: inactive
[9]
  outcome: inactive
[8]
  outcome: inactive

## CC(=O)O[C@H](CC(=O)[O-])C[N+](C)(C)C
[1]
  outcome: inactive
[2]
  outcome: inactive
[3]
  outcome: inactive
[4]
  outcome: inactive
[5]
  outcome: inactive
[7]
  outcome: inactive
[9]
  outcome: inactive

## CC(CCO)CCCC(C)(C)O (configuration not stated)
[1]
  outcome: inactive
[2]
  outcome: inactive
[3]
  outcome: inactive
[4]
  outcome: inactive
[6]
  outcome: inactive
[7]
  outcome: inactive
[9]
  outcome: inactive
[8]
  outcome: inactive

## CC(=O)C(=O)O
[1]
  outcome: inactive
[3]
  outcome: inactive
[4]
  outcome: inactive
[5]
  outcome: inactive
[7]
  outcome: inactive
[10]
  outcome: inactive
[18]
  outcome: inactive

## CC(C)(C)c1cc(CCC(=O)NN)cc(C(C)(C)C)c1O
[2]
  outcome: inactive
[3]
  outcome: inactive
[4]
  outcome: inactive
[5]
  outcome: inactive
[8]
  outcome: inactive

## O=C1CCc2ccccc2O1
[1]
  outcome: inactive
[3]
  outcome: inactive
[4]
  outcome: inactive
[5]
  outcome: inactive
[6]
  outcome: inactive
[9]
  outcome: inactive
[8]
  outcome: inactive

## CC(C)[C@@H]1CC[C@@H](C)CC1=O
[1]
  outcome: inactive
[3]
  outcome: inactive
[4]
  outcome: inactive
[5]
  outcome: inactive
[6]
  outcome: inactive
[18]
  outcome: inactive

## C=CC(=O)OCCn1c(=O)n(CCOC(=O)C=C)c(=O)n(CCOC(=O)C=C)c1=O
[1]
  outcome: inactive
[3]
  AC50: 0.811 µM (active)
[5]
  AC50: 24.3 µM (active)
[6]
  AC50: 8.62 µM (active)
[8]
  outcome: inactive

## O=[N+]([O-])c1ccc(C=Cc2ccc([N+](=O)[O-])cc2S(=O)(=O)O)c(S(=O)(=O)O)c1
[1]
  outcome: inactive
[2]
  outcome: inactive
[3]
  outcome: inactive
[4]
  outcome: inactive
[9]
  outcome: inactive
[18]
  outcome: inactive

## CC1(C)[C@@H]2CC[C@@]1(C)[C@H](O)C2
[1]
  outcome: inactive
[3]
  outcome: inactive
[4]
  outcome: inactive
[5]
  outcome: inactive
[6]
  outcome: inactive
[7]
  outcome: inactive
[8]
  outcome: inactive

## CO[Si](CCCn1c(=O)n(CCC[Si](OC)(OC)OC)c(=O)n(CCC[Si](OC)(OC)OC)c1=O)(OC)OC
[1]
  outcome: inactive
[2]
  outcome: inactive
[3]
  outcome: inactive
[5]
  outcome: inactive
[10]
  outcome: inactive
[9]
  outcome: inactive
[8]
  outcome: inactive

## CC1=CC(=O)NS(=O)(=O)O1
[1]
  outcome: inactive
[2]
  outcome: inactive
[3]
  outcome: inactive
[4]
  outcome: inactive
[7]
  outcome: inactive

## CC(C#N)(CCC(=O)O)N=NC(C)(C#N)CCC(=O)O (configuration not stated)
[1]
  outcome: inactive
[3]
  outcome: inactive
[4]
  outcome: inactive
[5]
  outcome: inactive
[6]
  outcome: inactive
[18]
  outcome: inactive

## Cc1ccc2ccccc2n1
[1]
  outcome: inactive
[2]
  outcome: inactive
[3]
  outcome: inactive
[5]
  outcome: inactive
[7]
  outcome: inactive
[10]
  outcome: inactive
[19]
  outcome: inactive
[11]
  outcome: inactive
[18]
  outcome: inactive

## CN1[C@@H]2CC(OC(=O)[C@H](CO)c3ccccc3)C[C@H]1[C@@H]1O[C@@H]12 (some centres not stated)
[4]
  outcome: inactive
[5]
  outcome: inactive
[7]
  outcome: inactive
[9]
  outcome: inactive
[8]
  outcome: inactive
[18]
  outcome: inactive
